Bioassay records from PubChem BioAssay.
Sampled rows, rich in hits. Any-hit rate of the full collection: about 5.9%.
HepG2 tox: HepG2 cytotoxicity, counter-screen for TGF-b inhibitors. HepG2 CAGA-GFP viability, ATP luminescence, 18 h. Potency, µM (top dose mostly 46.1 µM), without a hit: at the highest dose activity change, negative = cytotoxicity, most hits filed as cytotoxic. 410,000 compounds, 0.76% hits. AID 588856
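HepG2 CAGA-GFP cells (1000/well, DMEM with 1% FBS) received compound, then TGF-beta at 500 pg/mL final, and were incubated 18 hours at 37 degrees C. Viability was read by CellTiter-Glo luminescence. Media-only wells were set as complete cell-killing and DMSO as no toxicity.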
TGFb SMAD3 inh: TGF-b pathway inhibition; HepG2 CAGA-GFP TGF-b/SMAD3 reporter, GFP fluorescence, 18 h; TGF-beta stimulated, 500 pg/mL final; Potency, µM (highest dose often 46.1 µM), for the others: at the top dose activity, negative = inhibition, usual class: inhibitors; 410,000 compounds, 1.2% hits; further: on the % scale 0 is the no-effect control and ±100 the full control effect; nearly all actives have a fitted effect of over 65% in size
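Per well, imaged GFP fluorescence of HEPG2 CAGA-GFP cells gives the signal; cells get compound, then TGF-beta (500 pg/mL final), 18 h at 37 degrees C; %Activity versus -TGF-beta and +DMSO controls.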
ATXN2 expr inh: reduces ATXN2 reporter expression in HEK-293 cells. HEK-293 ATXN2-luciferase reporter, luminescence, 24 h. Potency, µM (highest dose often 57 µM), for inactives: top-dose activity change, negative = inhibition, usual class: inhibitors. 360,000 compounds, 0.72% hits; further: on the % scale 0 is the no-effect control and ±100 the full control effect; nearly all actives have a fitted effect of over 55% in size
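ATXN2-luciferase reporter cells (luciferase flanked by upstream and downstream ATXN2 gene portions) were treated 24 h at 37 °C with compounds at up to 57 uM. SteadyGlo luminescence gave expression; GF-AFC fluorescence gave viability.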
ATXN viability: viability counter-screen for ATXN expression inhibitors; S2 cells (HEK-293 line with an ATXN2-luciferase reporter) viability, CellTiter-Fluor protease fluorescence, 24 h; Potency, µM (titrated, usually from 56.7 µM), actives largely listed as cytotoxic; 400,000 compounds, 0.49% hits; AID 651635; further: nearly all actives have a fitted effect of over 40% in size
KB-V1 cytotox: KB-V1 MDR subline cytotoxicity | KB-V1 MDR cells viability, CellTiter-Glo, 72 h | Potency, µM (series often up to 46.1 µM), usual class: cytotoxic | 400,000 compounds, 3.4% hits; further: on the % scale 0 is the no-effect control and ±100 the full control effect; nearly all actives have a fitted effect of over 60% in size
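Drug-selected KB-V1 cells, grown in DMEM lacking phenol red with 10% FBS, receive compound titrations; after three days at 37 degrees C, surviving cell ATP is quantified by CellTiter-Glo luminescence and responses normalized and curve-fitted.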
KB-3-1 cytotox: kills parental KB-3-1 adenocarcinoma cells. KB-3-1 viability, CellTiter-Glo ATP luminescence, 72 h. Potency, µM (top dose mostly 46.1 µM), most hits filed as cytotoxic. 400,000 compounds, 1.4% hits; further: on the % scale 0 is the no-effect control and ±100 the full control effect; nearly all actives have a fitted effect of over 60% in size
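Viability of parental KB-3-1 cells, measured by CellTiter-Glo luminescence, followed a 72 h incubation at 37 °C with pinned compounds in phenol-red-free DMEM containing 10% FBS.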
The depositor's hits bear a star; i = inactive; ? = inconclusive; · = no result shown. The call rests on the fitted dose curve; in most records, active means well fitted curve in the direction sought with a large enough effect; inconclusive means small, poorly fitted or top-dose-only effect, or another doubt; inactive means no such curve, though single readings can be large; an effect the other way counts as inactive or inconclusive. Potency means the concentration at half of the fitted maximal effect.

SMILES	HepG2 tox	TGFb SMAD3 inh	ATXN2 expr inh	ATXN viability	KB-V1 cytotox	KB-3-1 cytotox
O=C(Cn1c2ncccc2c(=O)n1-c1ccccc1)Nc1ccc(Cl)cc1C(F)(F)F	5%	0%	·	·	·	·
COc1ccc(NC(=O)Cn2cc(C(=O)c3ccc(C)c(C)c3)c(=O)c3cc(OC)ccc32)cc1	-1%	6%	2%	i	i	i
CCC(c1nnnn1-c1ccc2c(c1)OCCO2)N1CCN(c2ccc(OC)cc2)CC1 (stereo not drawn)	·	·	-17%	i	16µM*	?
CC(=O)N1Cc2cc(C(=O)NCC(F)(F)F)nc(-c3cccc(-c4cc5ccccc5o4)c3)c2[C@H]1CCO	·	·	1%	i	?	?
CC(=O)Nc1ccc(C(=O)CSc2cc(C)c3cccc(C)c3n2)cc1	7%	-4%	-4%	?	13µM*	?
O=C(NCCc1ccccc1)c1ccc2c(c1)N(Cc1c(F)cccc1Cl)C(=O)CS2	-11%	?	5%	?	i	i
Cc1oc2c(C)c(O)ccc2c(=O)c1-c1ccc2ccccc2n1	-2%	-3%	-9%	i	?	i
O=C(NCCc1ccccc1Cl)c1ccc2c(c1)nc1n2CCOC1	-29%	?	·	·	i	i
Cc1cnc(C)c(-c2cc(F)cc3c2OC(CNC(=O)CN2CCCC2)C3)n1 (stereo not drawn)	·	·	·	i	·	·
C/C(=N\NC(=O)c1ccc(Cl)c(S(=O)(=O)Nc2ccccc2Cl)c1)c1ccncc1	-2%	-2%	1%	i	23µM*	i
O=C(NCc1ccccn1)c1cc(-c2ccc(Br)cc2)nc2ccccc12	-6%	6%	3%	i	2.6µM*	i
COC(=O)c1cn(NC(=O)c2cc([N+](=O)[O-])ccc2F)c(=O)c2ccccc12	-6%	-18%	1.1µM*	i	12µM*	?
O=C(COc1ccccc1F)Nc1ccc(OCc2cc(=O)n3ccccc3n2)cc1	-20%	-29%	·	·	·	·
Cc1ccc(N2C(=O)C3C4C=CC(CNC(=S)Nc5ccc(F)cc5)(O4)C3C2=O)cc1 (stereo not drawn)	0%	-10%	-11%	i	i	i
Cc1ccc2c(=O)c(C(=O)c3ccc(F)cc3)cn(CC(=O)NCCc3ccccc3)c2n1	0%	-17%	-2%	i	i	i
CSC(=Nc1ccccc1)N=C(SCc1ccccc1)N(C)C	7.1µM*	5.6µM*	?	9.5µM*	5.8µM*	4.1µM*
COc1cc(CNC(C)c2ccccc2)cc(Br)c1OCc1ccccc1 (stereo not drawn)	-97%	?	?	?	?	?
Cn1nccc1C(=O)NCC1CCC2(CCN(Cc3ccc(-c4ccc(Cl)cc4)o3)CC2)O1 (stereo not drawn)	·	·	·	i	·	·
Cc1ccc(NC(=S)NC(=O)c2ccc(F)cc2)cc1S(=O)(=O)Nc1cccc(Cl)c1	-24%	-29%	?	?	7.3µM*	5.2µM*
CC(=O)c1cccc(NC(=O)c2cc3sc(Cl)cc3n2C)c1	-16%	7%	0%	?	i	i
CCN(CC)c1ccc2nc3c4ccccc4c(=O)cc-3oc2c1	-7%	-2%	107%	i	i	i
Cc1nnc(NC(=O)c2sc3nc(-c4cccs4)cc(C(F)(F)F)c3c2N)s1	-19%	63%	-9%	?	13µM*	i
COc1ccc(CCCC(=O)N/N=C/c2cccc(OC)c2O)cc1C	-15%	?	13µM*	i	?	?
COc1ccc(CN2CCC3(CCC(CNC(=O)c4ccco4)O3)CC2)c(OC)c1C (stereo not drawn)	·	·	·	i	·	·
